A selection: hits, their analogues and other compounds. The true share with any hit is near 11%.
HEK cytotox – cytotoxic compounds in HEK 293 cells | 94,000 compounds, 6.6% hits | Potency, µM (series often up to 115 µM), hits mostly inhibitors | HEK 293 viability, ATP luminescence (CellTiter-Glo), 48-72 h; note: nearly all actives have a fitted effect of over 60% in size
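ATP-coupled CellTiter-Glo luminescence served as viability read-out, recorded 10 min after reagent addition at room temperature. HEK 293 cells, 250 cells/well, had been incubated with pintool-transferred compound for 48 or 72 hr at 37 degree Celsius.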
NPR1 antag – human Npr1 receptor antagonism; HEK293 hNpr1 GloSensor cGMP, ANP-stimulated luminescence; Potency, µM (series often up to 46.3 µM), hits mostly inhibitors; P16066; 76,000 compounds, 1.6% hits; AID 1347048; calls by dose curve; note: nearly all actives have a fitted effect of over 60% in size
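HEK293 cells stably expressing human Npr1 and cGMP GloSensor pGS-40F, loaded 2 h with 2% GloSensor reagent, given compound 30 min at room temperature. Luminescence read before and 20 min after 0.1 nM hNppA.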
FLuc inh – blocks purified firefly luciferase enzyme activity. P08659. purified P. pyralis luciferase, luminescence, biochemical. Potency, µM (top dose mostly 115 µM), hits mostly inhibitors. 76,000 compounds, 2.5% hits; note: nearly all actives have a fitted effect of over 65% in size
Target sequence (P08659 whole entry, looked up): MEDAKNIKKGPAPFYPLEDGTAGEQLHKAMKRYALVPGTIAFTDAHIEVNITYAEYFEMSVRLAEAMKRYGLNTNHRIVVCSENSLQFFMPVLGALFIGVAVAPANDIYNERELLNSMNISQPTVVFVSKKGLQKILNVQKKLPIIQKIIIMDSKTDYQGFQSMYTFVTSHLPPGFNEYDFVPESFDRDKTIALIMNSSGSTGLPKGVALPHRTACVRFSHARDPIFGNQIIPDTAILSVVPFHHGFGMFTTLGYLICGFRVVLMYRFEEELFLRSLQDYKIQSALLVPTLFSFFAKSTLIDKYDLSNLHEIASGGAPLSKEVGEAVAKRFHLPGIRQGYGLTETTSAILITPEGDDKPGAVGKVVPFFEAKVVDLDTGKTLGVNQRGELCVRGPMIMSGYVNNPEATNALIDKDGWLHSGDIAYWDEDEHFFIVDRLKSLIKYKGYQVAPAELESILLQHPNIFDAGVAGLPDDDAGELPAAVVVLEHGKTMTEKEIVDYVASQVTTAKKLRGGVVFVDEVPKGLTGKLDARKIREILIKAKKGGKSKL
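Purified 10nM P. pyralis luciferase with 10uM D-luciferin and 10uM ATP in 50mM Tris acetate pH 7.5, 10mM Mg acetate, 0.01% Tween-20, 0.05% BSA. qHTS titration; luminescence read by CCD imager.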
3T3 cytotox – cytotoxic compounds in NIH 3T3 cells. NIH 3T3 viability, CellTiter-Glo ATP luminescence, 48-72 h. Potency, µM (top dose mostly 96.7 µM), most hits filed as inhibitors. 94,000 compounds, 4.3% hits; note: nearly all actives have a fitted effect of over 55% in size
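Cytotoxicity is measured as loss of cellular ATP: NIH 3T3 cells (400/well) are exposed to compound for 48 or 72 hr at 37 °C, then CellTiter-Glo luminescence is imaged after 10 min at room temperature.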
Numbers stand for hits; - = inactive; ? = inconclusive; . = no result given; ! = not active in a repeat. Unless noted, calls come from the whole dose curve; as a rule, active = well fitted curve in the direction sought with a large enough effect; inconclusive = small, poorly fitted or top-dose-only effect, or another doubt; inactive = no such curve, though single readings can be large; an effect the other way counts as inactive or inconclusive.

SMILES	HEK cytotox	NPR1 antag	FLuc inh	3T3 cytotox
COc1cccc(NC(=O)Cn2c(N3CCc4ccccc4C3)nc(C)cc2=O)c1	20µM	?	-	22.4µM
COc1ccc(-c2[nH]nc3ncc(-c4ccccc4F)nc23)c(C)c1	63µM	-	-	50µM
COC(=O)CNC(=O)c1nc(-c2ccc(Cl)cc2)c2ccccn12	-	-	?	?
O=C(c1ccc2nnc(-c3cncc(Cl)c3)n2c1)N1CCOCC1	-	.	.	-
COCCN1CCOC2(CCN([S+](=O)([O-])c3cccc(C)c3)CC2)C1=O	-	-	-	89µM
Cc1ccc(NC(=O)c2cc(-c3ccc[nH]3)n[nH]2)cc1	-	-	4µM	-
COc1ccc(C(=O)N2CCCCCCNC(=O)[C@@H]3C[C@@H](c4nc(-c5cccnc5)no4)C[C@@H]32)cn1	-	-	-	-
O=C(NCc1cccc(C(F)(F)F)c1)C1CCCN(Cc2cccc(-c3ccsc3)c2)C1 (centres undefined)	31.6µM	.	.	12.6µM
O=C(C1CCCN(Cc2cccc(-c3ccc(F)cc3F)c2)C1)N1CCOCC1 (centres undefined)	?	.	.	-
CCCn1nccc1C(=O)N1CCCC(c2[nH]ncc2Cc2ccccc2)C1 (centres undefined)	50µM	-	-	?
Cc1cc(C(=O)N2CCCC(C(=O)Nc3cccc(-c4cc5ccccc5[nH]4)c3)C2)nn1C (centres undefined)	32µM	-	?	?
Cc1cc(=O)n(CC(=O)Nc2ccc(Br)cc2)c(N2CCc3ccccc3C2)n1	89.1µM	-	-	?
CCOc1ccccc1C(=O)N1CCC2(CC1)NC(=O)N(c1cccc(Cl)c1)N2	31.6µM	-	-	?
O=C(NCc1ccccc1Cl)c1ccc2nnc(C3CCCC3)n2c1	?	.	.	35.5µM
COc1ncccc1-c1cc(C(=O)N2CCCC(OC)C2)c2c(c1)ncn2C (centres undefined)	-	-	-	89µM
COc1cccc(CN2C(=O)CCCCC2C(=O)N2CCN(c3ncccn3)CC2)c1 (centres undefined)	-	.	.	-
CCNC(=O)N1CCCC(c2noc(COc3ccccc3F)n2)C1 (centres undefined)	-	-	35µM	-
Cc1noc(C)c1-c1cc2cc(CN(C)C)oc2c(Nc2cccnc2)n1	71µM	-	-	25µM
CCn1c(CO)nnc1C1CC(NC(=O)c2cnn3cc(C)cnc23)C1 (centres undefined)	-	-	-	-
Cc1noc([C@@H](C)NC(=O)c2nc3ccccc3[nH]2)c1C(=O)O	-	-	-	-
O=C(NCc1ccnc2[nH]ccc12)c1ccc2ccccc2n1	89.1µM	?	?	?
O=C(COc1ccc(F)cc1)N1CCC(CCOc2ccccc2F)C1 (centres undefined)	?	-	-	?
O=C(c1ccccc1F)N1CCC2(CC1)CN(Cc1ccccc1)CC2CO (centres undefined)	79.4µM	-	-	?
O=C([C@H]1CCCN1C(=O)C1CCCC1)N1CCC(N2CCOC2=O)CC1	-	.	.	-
O=C(c1csc(-c2cccs2)n1)N1CCC2(CCCO2)CC1	?	-	35.5µM	?
SMILES	HEK cytotox	NPR1 antag	FLuc inh	3T3 cytotox
Cc1ccc(C(=O)N2CCC3(CC2)NCCc2c3[nH]c3ccccc23)cn1	-	-	-	-
O=C1[C@@H]2C[C@@H](CN2Cc2cnc3ccccc3c2)Oc2ccccc2N1CC1CC1	50µM	-	-	?
COc1ccc(CN[C@@H]2C=C[C@@H](c3c(C)nn(-c4ccc(OC)cc4)c3C)C2)cc1	50µM	-	?	32µM
C=CCN(C)C(=O)C[C@@H]1c2nc(NC(=O)c3cccs3)sc2C[C@@H]2[C@](C)(CO)[C@H](O)CC[C@]21C	?	-	-	-
Cn1nc(CN2CCOCC2)c2c1CCN(S(=O)(=O)c1ccccc1)C2	-	.	.	-
COc1cccc(-c2ccc(C(=O)NCCNC(=O)c3ccccc3F)cc2)c1	89µM!	.	.	-
Cc1nn2c(c1-c1ccnn1C(C)C)N(Cc1ccc3c(c1)CCO3)CCC2	?	-	-	31.6µM
COc1ccc(CC(=O)N2CCCC(C(=O)N3CCC(N4CCOCC4=O)CC3)C2)cc1 (centres undefined)	-	.	.	-
O=C(NC1CC1)c1nc2cccnc2n(CCc2ccccc2)c1=O	56.2µM	.	.	-
Cc1ccc(C2=NC3(CCN(C(=O)CCc4ccccc4)CC3)ON2)cc1	-	-	-	-
